# Assay outcomes: PubChem BioAssay, National Center for Advancing Translational Sciences (NCATS)
# Rows were chosen to be rich in hits. Some 3.7% of all compounds tested hit in one or more screens of this group.
# HepG2 viability – HepG2 cytotoxicity, counter-screen for TGF-b inhibitors. hit rate 0.76% among 410,000. HepG2 CAGA-GFP viability, ATP luminescence, 18 h. Potency, µM (highest dose often 46.1 µM), without a hit: top-dose activity change, negative = cytotoxicity, hits mostly cytotoxic
#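 CellTiter-Glo luminescence gave cytotoxicity after 18 hours at 37 degrees C. The cells were HepG2 CAGA-GFP in 1% FBS DMEM, stimulated with 500 pg/mL TGF-beta after compound addition. %Activity was normalised to no-cell wells (complete cell-killing) and DMSO (no toxicity), and curves were fitted and classified.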
# S2 tox – cell viability loss in ATXN counter-screen. S2 cells (HEK-293 line with an ATXN2-luciferase reporter) viability, CellTiter-Fluor protease fluorescence, 24 h. Potency, µM (series often up to 56.7 µM), most hits filed as cytotoxic. hit rate 0.49% among 400,000. AID 651635; further: nearly all actives have a fitted effect of over 40% in size
# ATXN2 expr inh – reduces ATXN2 reporter expression in HEK-293 cells; HEK-293 ATXN2-luciferase reporter, luminescence, 24 h; Potency, µM (top dose mostly 57 µM), inactives show at the top dose activity change, negative = inhibition, actives largely listed as inhibitors; hit rate 0.72% among 360,000; further: on the % scale 0 is the no-effect control and ±100 the full control effect; nearly all actives have a fitted effect of over 55% in size
#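 qHTS (up to 57 uM final) was run with 24 h compound exposure of reporter cells at 37 °C. Each well was multiplexed: SteadyGlo luminescence measured ATXN2-luciferase expression after a fluorogenic Gly-Phe-AFC viability readout (25 uM final).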
# GLP-1R inv ag – GLP-1 receptor (human) inverse agonism; P43220; HEK293 GLP-1R CRE-luciferase, luminescence, 24 h; GLP-1R form is constitutively active; Potency, µM (series often up to 38.3 µM), for inactives: top-dose activity change, negative = inhibition, actives largely listed as inhibitors; hit rate 1.6% among 410,000; AID 624417; further: on the % scale 0 is the no-effect control and ±100 the full control effect; nearly all actives have a fitted effect of over 55% in size
# Target sequence (P43220 whole entry, looked up): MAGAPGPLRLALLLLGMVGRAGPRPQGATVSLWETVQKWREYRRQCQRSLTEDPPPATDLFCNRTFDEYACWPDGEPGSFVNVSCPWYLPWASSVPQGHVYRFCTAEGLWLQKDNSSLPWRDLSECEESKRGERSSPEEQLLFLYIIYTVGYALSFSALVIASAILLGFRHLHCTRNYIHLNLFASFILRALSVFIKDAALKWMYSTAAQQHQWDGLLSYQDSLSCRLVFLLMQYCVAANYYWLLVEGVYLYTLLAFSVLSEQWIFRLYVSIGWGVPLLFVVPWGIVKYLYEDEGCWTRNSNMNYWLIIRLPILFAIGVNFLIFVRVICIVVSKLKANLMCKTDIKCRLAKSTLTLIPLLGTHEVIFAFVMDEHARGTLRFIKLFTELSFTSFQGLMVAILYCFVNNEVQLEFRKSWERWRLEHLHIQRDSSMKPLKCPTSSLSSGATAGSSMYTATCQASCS
#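 GLP-1R inverse agonism mode: basal reporter luminescence in engineered HEK293 cells measured after one day of compound exposure at 37 deg C, with a 12 min room-temperature detection step.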
# TGFb SMAD3 inh – TGF-b pathway inhibition; HepG2 CAGA-GFP TGF-b/SMAD3 reporter, GFP fluorescence, 18 h; TGF-beta stimulated, 500 pg/mL final; Potency, µM (highest dose often 46.1 µM), without a hit: at the highest dose activity, negative = inhibition, usual class: inhibitors; hit rate 1.2% among 410,000; AID 588855; further: on the % scale 0 is the no-effect control and ±100 the full control effect; nearly all actives have a fitted effect of over 65% in size
#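 Inhibition was scored as loss of TGF-beta-induced (500 pg/mL final, 18 hours, 37 degrees C) GFP in HEPG2 cells carrying a CAGA-GFP reporter, in DMEM with 1% FBS. Well GFP was summed per cell; Activity was normalised to unstimulated and stimulated DMSO wells, then concentration-response fitting.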
# GLP1R ag – agonists of human GLP-1 receptor | P43220 | HEK293 GLP-1R CRE-luciferase, luminescence, 4-6 h; cells express a hypersensitive GLP-1R form | Potency, µM (highest dose often 45.6 µM), without a hit: at the highest dose activation, usual class: activators | hit rate 0.007% among 380,000 | AID 624172; further: % of control where 0% means no effect
# Numbers without * were called inactive; i = inactive; ? = inconclusive; . = no result shown; ! = a repeat was not active; [ ] = dose if it differs, or a comment. The call rests on the fitted dose curve; in most records, active means well fitted curve in the direction sought with a large enough effect; inconclusive means small, poorly fitted or top-dose-only effect, or another doubt; inactive means no such curve, though single readings can be large; an effect the other way counts as inactive or inconclusive. Potency means the concentration at half of the fitted maximal effect.
SMILES,HepG2 viability,S2 tox,ATXN2 expr inh,GLP-1R inv ag,TGFb SMAD3 inh,GLP1R ag
Cc1cccc(NC(=O)c2cc([N+](=O)[O-])ccc2Cl)c1O,2.7%,i,5.0%[11.3 µM],?,23.4%,0.4%
CCOc1ccc(C(=O)C(CCC(CN(C)C)C(=O)c2ccc(OCC)cc2)CN(C)C)cc1 (stereo not given),2.82µM*,3.16µM*,5.62µM*,1.58µM*,5.01µM*,-6.1%
OC(CNc1ccccc1)COc1ccc(OCC(O)CNc2ccccc2)cc1 (stereo not given),-7.3%,?,?,6.31µM*,?,-28.6%
Cc1ccccc1Cn1c2ccccc2c2cnn(CC(=O)NCCCc3ccccc3)c(=O)c21,1.9%,i,-11.5%,-8.4%,0.2%,.
Cc1cccc(N2CCN(C(=O)c3ccc4[nH]c(C)c(C)c4c3)CC2)c1C,-27.8%,i,-24.7%,2.51µM*,?,11.2%
COC(=O)[C@@]12C[C@@H](CC(=O)NCc3ccccc3)C(=O)N(Cc3ccco3)C1=CCC(C)(C)C2,.,.,.,-21.8%,.,.
C(=C\c1ccnc2ccccc12)/c1ccc(N(Cc2ccccc2)Cc2ccccc2)cc1,-5.2%,.,.,.,11.8%,.
CCCCNc1c(-c2cccc(-c3ccc(OC)cc3)c2)nc2cc(C)ccn12,-28.0%,?,?,11.2µM*,?,-8.9%
O=C(c1cccs1)N1CCN(C(=O)c2cn(-c3ccccc3)nc2-c2ccccc2)CC1,-22.2%,i,41.7%,10µM*,-15.8%,-3.1%
O=S(=O)(NCc1nc2cccnc2n1Cc1ccccc1)c1ccc2c(c1)CCCC2,-40.2%,.,.,-21.2%,?,.
CCN1CCC(N(Cc2ccc3c(c2)OCO3)C(=O)Nc2cccc(C)c2C)CC1,-8.1%,i,-7.9%,-27.8%,2.3%,.
COc1ccc(C(=O)/C=C2/C(=O)Nc3ccccc32)cc1,14.1µM*,?,?,?,?,-1.8%
O=C(CSc1nnc(CNc2ccc(F)cc2)n1Cc1ccccc1)NCc1ccco1,-0.8%,i,8.3%,-28.9%,-12.7%,-3.9%
Cc1ccccc1Nc1cc(C(=O)NCCCN2CCN(c3cccc(Cl)c3)CC2)c2ccccc2n1,-59.1%,?,?,?,22.4µM*,.
Cc1cc[n+](CC(=O)c2ccc(F)cc2)c2ccccc12,-5.2%,.,.,.,20.7%,.
CC[N+](CC)(CC)CCOc1ccc(/C=C/c2ccccc2)cc1,0.2%,?,17.8µM*!,?,-9.5%,-1.0%
N#CC1=C(N)OC2=C(C(=O)CC(c3ccco3)C2)C1c1ccc(OCc2c(F)cccc2Cl)cc1 (stereo not given),-6.9%,i,1.7%,10µM*,?,-13.8%
CCOC(=O)c1c(CSc2ccccc2)n(C)c2cc(Br)c(OC)c(O)c12,6.2%,i,-27.5%,?,-18.0%,14.7%
CCC(=O)N1CCc2cc(S(=O)(=O)CCC(=O)Nc3ccc(Cl)c(C(F)(F)F)c3)ccc21,0.5%,?,?,-7.6%,?,-4.5%
CCOc1ccc(-c2[nH]ncc2-c2ccccc2)c(O)c1,-33.3%,?,.,10µM*,?,4.7%
CC1CN(CC(=O)NCC2(N3CCOCC3)CCCC2)Cc2cc(Cl)ccc2O1 (stereo not given),.,i,.,.,.,.
